Screens from PubChem BioAssay.
Compounds with a hit are over-represented: about 1.2% of the library has one in this group of screens.
Keap1-Nrf2 PPI: Keap1-Nrf2 protein-protein interaction inhibitors, primary screen, biochemical, fluorescence polarization, single point | Kelch-like ECH-associated protein 1 (Homo sapiens), Q14145 | Keap1 Kelch-Nrf2 peptide fluorescence polarization, 1536-well | inhibition, % at 9.4 µM | 340,000 compounds, 0.15% hits | AID 504523, 2011; in the data active = inhibition above about 12%; inconclusive = no clear call, values can overlap the other calls; inactive = below about 7.3%;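 also: human Keap1 Kelch domain with fluorescein labeled Nrf2 9mer peptide probe; 0% = neutral control wells and 100% = peptide positive control; higher means more block of Keap1 binding to Nrf2 peptide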
BCLXL inh: inhibitors of human Bcl-xL, primary screen, biochemical, fluorescence polarization, HTS. 320,000 compounds, 0.7% hits. inhibition, % at 10.9 µM. GST-Bcl-xL / FITC-Bim BH3 peptide fluorescence polarization. Bcl-2-like protein 1 (Homo sapiens), Q07817;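 active = inhibition above the mean of all tested compounds plus 3 SD, cutoff set per campaign, cut at about 30% in these data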;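 also: 0% = DMSO wells and 100% = unlabeled Bim-BH3 peptide competitor; inhibitors lower millipolarization by displacing the labeled peptide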
MEX-5 binding: MEX-5 zinc finger RNA-binding disruptors – biochemical, C. elegans, fluorescence polarization, MLPCN library, primary screen | MEX-5/FITC-TCR2 RNA binding; active compounds read low | activity score (negative = inhibition of binding), % at 10 µM | 300,000 compounds, 0.38% hits | AID 1832, 2009;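 active = inhibition past about -25% in most replicates, and total fluorescence under double the plate's negative control median, limit read from the data; inconclusive = replicates evenly split on the limit, or fluorescence at least double controls; inactive = too little inhibition in most replicates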;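 also: 0% = DMSO and -100% = 5 µM competing unlabeled TCR2 RNA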
eLon inh: inhibitors of E. coli Lon protease, primary screen, biochemical, fluorescence polarization; P0A9M0; purified E. coli Lon protease; inhibition, % at 7.94 µM; 360,000 compounds, 0.42% hits; in the data active = inhibition above about 13%, passing the limit was not always enough;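 also: 0% = enzyme with probe and DMSO and 100% = no enzyme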
GLD-1 RNA inh: GLD-1/TGE RNA complex disruptors, primary screen, biochemical, fluorescence polarization. 320,000 compounds, 0.44% hits. AID 2280, 2010. inhibition, % at 5.96 µM. purified GLD-1 + fluorescein TGE RNA;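 active = percent inhibition above a per-plate cutoff, the plate mean of test compounds plus 3 SD, cut at about 30% in these data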;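 also: 0% = DMSO wells with GLD-1 and probe and 100% = wells lacking GLD-1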
C-LANA FP: inhibitors of KSHV C-LANA binding to DNA, primary screen, biochemical, fluorescence polarization, FAM-LBS DNA, MBP-C-LANA, single point. Kaposi's sarcoma herpesvirus LANA C-terminal domain (residues 932-1162) DNA binding. inhibition, % at 9 µM. 340,000 compounds, 0.078% hits. AID 504423, 2011;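 active = highest replicate inhibition at or above 60% at 9 µM, even if other replicates fall short; inactive = all replicates below 60% inhibition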;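 also: 0% = neutral control wells and 100% = 4 µM acridine orange control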
eLon confirm: E. coli Lon protease inhibitor retest, confirmation, biochemical, fluorescence polarization. purified E. coli Lon. 1,400 compounds, 31% hits. inhibition, % at 7.94 µM. shares compounds with eLon inh. AID 602230, 2012; in the data active = inhibition above about 16%;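 also: 0% = enzyme with probe and DMSO and 100% = no enzyme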
Numbers without * were called inactive; ? = inconclusive; . = not tested or not shown; + = active, no number.

SMILES | Keap1-Nrf2 PPI | BCLXL inh | MEX-5 binding | eLon inh | GLD-1 RNA inh | C-LANA FP | eLon confirm
COC(=O)C1=C(c2cccc(OCc3ccccc3)c2)C[C@@H]2CC[C@H]1N2C(=O)NCc1cc(C)oc1C(F)(F)F | 0.5 | 4.3 | . | 26.2* | 0.7 | -0.5 | -3.5
CC(=O)OC1N=C(c2ccccc2Cl)c2cc(Br)ccc2N(C)C1=O (stereo not given) | -1.7 | -0.3 | 3.2 | -0.9 | -3.9 | 1.2 | .
CC1(C)C[C@H]2C=C(C=O)[C@]3(C=O)C[C@]3(C)[C@H]2C1 | -0.2 | 0.3 | 2.4 | 2.1 | 4.3 | 1.1 | .
O=[N+]([O-])c1ccc(N(CCO)CCO)c2c1no[n+]2[O-] | . | . | . | 65.8* | . | . | 31.5*
CCN1/C(=C/C=C/C2=[N+](CC)c3ccccc3C2(C)C)C(C)(C)c2ccccc21 | . | . | . | + | . | . | +
Cc1ccc2cc(C=C(C#N)C#N)c(Cl)nc2c1 | -4.1 | 196.3* | ? | 163.9* | 167.0* | 27.0 | 82.9*
COc1ccc2c(c1)NP(=S)(c1ccccc1)N2C (stereo not given) | -2.5 | . | . | 53.0* | . | 2.7 | 2.7
COCCOC(=O)c1c(N)n(Cc2ccco2)c2nc3ccccc3nc12 | -6.3 | 30.7* | . | 15.9* | 63.3* | 9.0 | 6.7
COc1ccc(C(=O)Oc2cccc3cccnc23)cc1S(=O)(=O)N1CCOCC1 | . | 0.1 | . | 6.6 | 5.3 | . | .
CNc1ccc2nc3ccccc3[n+](C)c2c1 | 7.9 | 147.4* | -41.8* | 94.8* | 29.9 | 18.3 | 106.4*
COC(=O)C1=C(c2ccc(F)cc2F)C[C@@H]2CC[C@H]1N2C(=O)NC(C)C | -4.1 | 5.7 | . | -10.1 | 5.6 | 0.6 | .
NC(=O)Cn1cc(C(=O)c2ccccc2)c2ccccc21 | -2.6 | 7.0 | -2.6 | -2.2 | 10.3 | -2.0 | .
COc1ccc(-n2c(=O)[nH]c3ccccc3c2=O)c(OC)c1 | -3.3 | 3.8 | 1.5 | 0.1 | -2.5 | 0.6 | .
